This note sets out measurements from PubChem BioAssay AID1851 (National Center for Advancing Translational Sciences (NCATS), 2009).

Structures are written as SMILES. About 5,100 (32%) of roughly 16,000 compounds were called active. Not shown: some 25% with an inconclusive outcome. The list shows a part of the results. Values without a mark were called inactive. Calls come from the whole dose curve; as a rule, active = well fitted curve in the direction sought with a large enough effect; inconclusive = small, poorly fitted or top-dose-only effect, or effect the other way; inactive = no such curve, though single readings can be large or run the other way.
% is set by controls: 0 for no effect and ±100 for the full control effect.

Chain of Cytochrome P450 3A4 (Homo sapiens) (P08684 whole entry, looked up): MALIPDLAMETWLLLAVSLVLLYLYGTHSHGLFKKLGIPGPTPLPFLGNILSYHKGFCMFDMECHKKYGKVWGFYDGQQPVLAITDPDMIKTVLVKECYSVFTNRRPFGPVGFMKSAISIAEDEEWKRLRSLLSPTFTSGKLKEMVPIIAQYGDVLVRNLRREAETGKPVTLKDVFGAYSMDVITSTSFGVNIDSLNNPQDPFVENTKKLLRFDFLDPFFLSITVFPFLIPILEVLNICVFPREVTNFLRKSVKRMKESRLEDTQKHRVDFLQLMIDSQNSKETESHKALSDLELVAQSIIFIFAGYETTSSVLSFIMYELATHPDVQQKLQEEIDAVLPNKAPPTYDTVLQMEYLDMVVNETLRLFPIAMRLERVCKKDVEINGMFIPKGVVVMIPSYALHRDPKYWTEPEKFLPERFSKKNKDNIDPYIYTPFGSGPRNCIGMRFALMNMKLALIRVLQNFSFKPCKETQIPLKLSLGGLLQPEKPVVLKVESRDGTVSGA

The test addresses Cytochrome P450 3A4 (Homo sapiens) (UniProt P08684). Briefly: Cytochrome panel assay with activity outcomes. Particulars: recombinant CYP, pro-luciferin dealkylation, luminescence, p450-cyp3a4; series mostly up to 57.1 µM; activity, negative = inhibition: at the top concentration.
For `COc1cc(C2C(C#N)=C(N)N(Nc3ccccc3)C3=C2C(=O)CC(C)(C)C3)ccc1OCc1cccc(F)c1` (stereo not drawn), the half-maximal activity concentration (AC50) was 2.51 µM (active).

For the molecule `Cc1ccc(C(=O)Nc2ccc(Cc3ccncc3)cc2)cc1[N+](=O)[O-]`, the AC50 is 0.355 µM (active).

On to `O=C(OCCNC(=O)c1ccc2ccccc2n1)c1ccc(F)cc1`, for which the AC50 was 14.1 µM (active).

In the case of `COc1ccc(NC(=O)C2CCN(C(=O)c3cccs3)CC2)c(OC)c1`, the concentration at half-maximal activity (AC50) is 28.2 µM (active).

With `O=C(O)CC12C[C@H]3C[C@@H](CC(O)(C3)C1)C2`, the activity, negative = inhibition was -10.4% [at 11.4 µM].

For the molecule `COc1ccc(S(=O)(=O)N2CCc3ccccc3C2)cc1OC`, the AC50 is 15.8 µM (active).

For `O=C(O)CC[C@@H](C(=O)O)N1C(=O)c2ccccc2C1=O`, the activity, negative = inhibition was -3.86% [at 11.4 µM].

For the molecule `CC(=O)O[C@H]1CC[C@@]2(C)C(=CC[C@@H]3[C@H]4CC[C@@H]([C@H](C)C(=O)O)[C@]4(C)CC[C@H]32)C1`, the “activity, negative = inhibition” value is 1.09% [at 11.4 µM].

For the molecule `Cc1ccc(S(=O)(=O)N[C@H](CN)C(=O)O)cc1`, the activity, negative = inhibition is -20.1% [at 11.4 µM].

Turning to `Cc1cc2c(cc1C)NC1=C(N2)O[C@H](c2c[nH]c3ccc(COc4ccccc4)cc23)C1=O`, the AC50 is 3.98 µM (active).

Take `O=C(N[C@@H](c1ccccc1)[C@@H]1C[C@H]1C(=O)O)OCc1ccccc1`: the “activity, negative = inhibition” value was -15.8%.

Consider `Cn1c(CCC(=O)Nc2ccc(N3CCOCC3)cc2)nc(=O)c2ccccc21`, for which the activity, negative = inhibition is -13.8% [at 11.4 µM].

With `CC(C)c1nc2oc3ccccc3c(=O)c2c(=O)n1-c1ccccc1`, the AC50 entry is “inactive”.

Take `COc1ccc(C(=O)Nc2cccc(/C(C)=N/NC(=O)c3ccc([N+](=O)[O-])cc3)c2)cc1OC`: the activity, negative = inhibition is -28.5% [at 2.29 µM].

As for `CC(C)Cn1c(N)c(C(=O)CSc2ccc3c(c2)OCCO3)c(=O)n(C)c1=O`, the AC50 was 3.98 µM (active).

Consider `O=C(NC1CCCC1)C(c1ccc(F)cc1)N(Cc1ccc(F)cc1)C(=O)c1ccn[nH]1` (stereo not drawn), for which the activity, negative = inhibition is -28.2% [at 2.29 µM].

Consider `NC(=O)/C(=N\OC(=O)c1ccco1)c1nc(-c2ccc(Br)cc2)cs1`, for which the “activity, negative = inhibition” value is -10.3%.

Consider `Cn1c(=O)c2c(nc(N/N=C\c3ccccc3C(=O)O)n2C)n(C)c1=O`, for which the activity, negative = inhibition is 5.51% [at 11.4 µM].

In the case of `Cc1ccc2nc(-c3ccc(NC(=O)c4ccc(N)cc4)c(S(=O)(=O)O)c3)sc2c1`, the activity, negative = inhibition is -13.7% [at 11.4 µM].

On to `Nc1nc(Cl)nc2c1ncn2[C@@H]1O[C@@H](COP(=O)(O)OP(=O)(O)OP(=O)(O)O)[C@@H](O)[C@H]1O`, for which the “activity, negative = inhibition” value is 5.19%.

Regarding `CC1(O)CC(=O)N(c2ccccc2)O1` (stereo not drawn), the “activity, negative = inhibition” value was 1.65% [at 2.29 µM].

Regarding `O=C(CS(=O)c1cccc(C(F)(F)F)c1)Nc1ccccc1Cl` (stereo not drawn), the AC50 is 7.94 µM (active).

Turning to `COc1ccc(-c2cc(C(F)(F)F)nc(NC3CCCC3)n2)cc1OC`, the AC50 is 25.1 µM (active).

For the molecule `CCOc1ncccc1C(=O)OCC(=O)Nc1cc(C)ccc1C`, the activity, negative = inhibition is 0.451% [at 2.29 µM].

Consider `COc1cccc2cc(C(=O)CC3(O)C(=O)N(Cc4ccccc4)c4ccccc43)c(=O)oc12` (stereo not drawn), for which the AC50 is 7.08 µM (active).

Take `Clc1ccc([C@H](Cn2ccnc2)OCc2csc3c(Cl)cccc23)c(Cl)c1`: the AC50 was 0.794 µM (active).

Turning to `CN(C)C(CNC(=O)NC1CCCCC1)c1cccnc1` (stereo not drawn), the AC50 is 15.8 µM (active).

For `CCn1c(SCC(=O)NC2CCCCC2)nc2c(c1=O)SC(C)C2` (stereo not drawn), the AC50 is 15.8 µM (active).

Take `O=c1c(-c2cccc(Cl)c2)nc2cncnc2n1Cc1ccccc1`: the “activity, negative = inhibition” value was -22.5%.

As to `Nc1ccc(Oc2ccc3nc(-c4ccccc4)c(-c4ccc([N+](=O)[O-])cc4)nc3c2)cc1`, the AC50 is 3.55 µM (active).

Consider `O=C(CSc1nnc(-c2ccco2)n1-c1ccccc1)NCc1ccco1`, for which the half-maximal activity concentration (AC50) is 15.8 µM (active).

As to `Nc1nc(SCCc2ccccc2)c2[nH]cnc2n1`, the AC50 was 2.51 µM (active).

Regarding `COc1ccc(S(=O)(=O)N(CC(=O)NCC2CCCO2)c2ccc(F)cc2)cc1OC` (stereo not drawn), the AC50 is 8.91 µM (active).

With `Cc1ccccc1C(=O)Nc1cccc(NC(=S)NC(=O)c2cccs2)c1`, the AC50 is 3.55 µM (active).

In the case of `c1ccc2c(N3CCNCC3)nc(-c3ccc4c(c3)OCO4)nc2c1`, the AC50 was 7.94 µM (active).

On to `CCC(C)NS(=O)(=O)c1ccc(OCC(=O)NCC2CCCO2)cc1` (stereo not drawn), for which the “activity, negative = inhibition” value is -6.74%.

Take `C[C@@](N)(C(=O)O)c1ccc(P(=O)(O)O)cc1`: the “activity, negative = inhibition” value is -11.3%.

Turning to `CC(C)C12CN3CC(C(C)C)(CN(C1)C3c1ccco1)C2=O` (stereo not drawn), the activity, negative = inhibition is -2.45% [at 2.29 µM].

As to `Nc1nc(SC/C=C\c2ccccc2)c2[nH]cnc2n1`, the AC50 is 2.51 µM (active).

As for `CN(C)Cc1cc(O)c(O)c(CN(C)C)c1`, the activity, negative = inhibition was -13.7% [at 11.4 µM].

With `Cc1cnn(-c2cc(N/N=C/c3ccccc3F)ncn2)c1`, the activity, negative = inhibition was -16.7% [at 2.29 µM].

On to `Cc1cc(N2CCN(C)CC2)nc2ccc(NC(=O)CCC(=O)NCc3ccco3)cc12`, for which the AC50 was 15.8 µM (active).

`O=S(=O)(O)c1ccc(N=Nc2ccccc2)cc1`: the activity, negative = inhibition was 0.763% [at 11.4 µM].

In the case of `O=C(O)c1cc(-c2ccc(-c3ccc(-c4cc(C(=O)O)c5cc(Cl)ccc5n4)cc3)cc2)nc2ccc(Cl)cc12`, the activity, negative = inhibition is 24.9% [at 11.4 µM].

Take `Cn1c(=O)c2cn(-c3ccccc3)cc2n(C)c1=O`: the activity, negative = inhibition was -2.19% [at 11.4 µM].

`CC(C)CO/N=C1/[C@H]2O[C@@H]2[C@@H](O)[C@H]2[C@H]1CCn1c(=O)n(-c3ccccc3)c(=O)n12`: the activity, negative = inhibition was -14% [at 11.4 µM].

Consider `CCc1nc(N[C@H](C(=O)O)C(C)CC)c2oc3ccccc3c2n1` (stereo partly drawn), for which the “activity, negative = inhibition” value is -3.57%.

Consider `O=C(c1cnccn1)N1CCC[C@@]2(CCN(Cc3cc(C(F)(F)F)cc(C(F)(F)F)c3)C2)C1`, for which the AC50 is 7.94 µM (active).

As usually defined, the AC50 is the concentration giving half of the maximal activity seen.
